Results filed as inconclusive are left out. Activity calls are given as the source filed them. The call rests on the fitted dose curve.
Experiment: p53 small molecule agonists, cell-based qHTS assay with human liver microsomes (AID 1963577);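 further: p53 response element beta-lactamase reporter cells with liver microsomes plus NADPH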
Settings: HCT-116 p53RE-bla with human liver microsomes, ratio, 16 h; series mostly up to 66 µM; activation: at the top concentration
Source text: National Center for Advancing Translational Sciences [NCATS]
Division of Preclinical Innovation [DPI]
U.S. Environmental Protection Agency [EPA]
National Institutes of Environmental Health Sciences [NIEHS]
National Toxicology Program [NTP]
U.S. Food and Drug Administration [FDA]
p53, a tumor suppressor protein, is activated following cellular insult, including DNA damage and other cellular stresses. The activation of p53 regulates cell fate by inducing DNA repair, cell cycle arrest, apoptosis, or cellular senescence. The activation of p53, therefore, is a good indicator of DNA damage and other cellular stresses. […] The activation of the reporter gene under culture conditions can be detected by fluorescence intensity.
Tox21 Assay Protocol Summary:
The p53RE-bla cells were dispensed at 4,000cells/3ul/well in 1536-well black-clear bottom plates. After the assay plates were incubated at 37 C, 5% CO2 incubator for 5 hours, 23 nL of compounds dissolved in DMSO, positive controls or DMSO only was transferred to the assay plate. Following compound addition, 3 uL of human liver microsomes (XenoTech, Kansas City, KS) at final concentration of 0.5 mg/mL and 1uL of Beta-Nicotinamide adenine dinucleotide 2-phosphate (NADPH) at final concentration of 0.5 mg/mL were transferred to the assay plate. The plates were incubated at 37 C for 16 hours. 1 uL of LiveBLAzer detection mixture was added to each well and the plates were incubated at room temperature in the dark for 2 h.
On the % scale 0 is the no-effect control and ±100 the full control effect.

Row | Structure (SMILES) | Potency | activation
1 | CC(=O)O[C@]1(C(C)=O)CC[C@H]2[C@@H]3C=C(C)C4=CC(=O)CC[C@]4(C)[C@H]3CC[C@@]21C | inactive | 
2 | CC1(C)[C@@H]2CC[C@]3(C2)[C@@H]1C(=O)CCC3(C)C |  | 1.65% (inactive)
3 | CCCCCCCOC(=O)c1ccccc1C(=O)OCCCCCCC |  | -6.19% (inactive)
4 | CCOC(=S)SSC(=S)OCC |  | 24.4% (inactive)
5 | CC1=CCC(C(C)(C)O)CC1 (stereo not given) | inactive | 
6 | CCCCCCCC(OC)OC |  | 9.07% [at 30.3 µM] (inactive)
7 | CC(S)C(=O)NCC(=O)O (stereo not given) |  | -0.318% [at 30.3 µM] (inactive)
8 | O=C(O)CCCCCCCCCCCC(=O)O | inactive | 
9 | CC(=O)CC(=O)Nc1ccc2[nH]c(=O)[nH]c2c1 |  | -0.485% (inactive)
10 | Nc1ccc(S(=O)(=O)Nc2ccc(Cl)nn2)cc1 |  | 2.44% [at 30.3 µM] (inactive)
11 | CC(=O)c1cccc([N+](=O)[O-])c1 |  | -0.392% (inactive)
12 | CN(C)C(=S)SC(=S)N(C)C | inactive | 
13 | O=S(=O)(O)CO |  | -0.505% (inactive)
14 | CC(=O)OCC(=O)Nc1cc(C#N)cc(NC(=O)COC(C)=O)c1Cl |  | -1.86% [at 30.3 µM] (inactive)
15 | O=c1cc(CO)occ1O |  | 0.116% [at 30.3 µM] (inactive)
16 | O=C1OC(CN2CCOCC2)CN1/N=C/c1ccc([N+](=O)[O-])o1 (stereo not given) |  | 10.4% [at 30.3 µM] (inactive)
17 | CC(=O)OC[C@H]1O[C@@H](OC(C)=O)[C@H](OC(C)=O)[C@@H]1OC(C)=O |  | -2.68% [at 30.3 µM] (inactive)
18 | C=CC(=O)OCCOC1C2CCC1C1CC=CC12 (stereo not given) |  | -3.49% [at 13.5 µM] (inactive)
19 | COC(=O)Nc1nc2ccc(Sc3ccccc3)cc2[nH]1 | inactive | 
20 | CC(C)(c1cc(Br)c(O)c(Br)c1)c1cc(Br)c(O)c(Br)c1 | inactive | 

Row | Structure (SMILES) | Potency | activation
21 | CC1(C)C(O)C(C)(C)C1O (stereo not given) |  | 1.3% (inactive)
22 | CN1CCCC1=O | inactive | 
23 | Cc1cc(O)cc2c1O[C@](C)(CCC[C@H](C)CCC[C@H](C)CCCC(C)C)CC2 |  | 2.48% [at 30.3 µM] (inactive)
24 | COC(=O)c1ccc(C)cc1C1=NC(C)(C(C)C)C(=O)N1 (stereo not given) |  | -1.69% (inactive)
25 | CO[Si](CCCNCCNCCN)(OC)OC |  | 0.962% (inactive)
26 | CCC(C)(C)C1CCC(=O)CC1 |  | 11.1% (inactive)
27 | CN1CCOCC1 | inactive | 
28 | COCCOCCOCCOCCOCCO |  | 3.08% (inactive)
29 | O=C(O)Cc1cccc(-c2cc(CCCCCCc3ccc(O[C@H]4O[C@H](CO)[C@@H](O)[C@H](O)[C@@H]4O)c(-c4cccc(CC(=O)O)c4)c3)ccc2O[C@H]2O[C@H](CO)[C@@H](O)[C@H](O)[C@@H]2O)c1 |  | -2.66% [at 0.249 µM] (inactive)
30 | Oc1ccc2c(c1)OC[C@@H](N1CCC(O)(c3ccc(F)cc3)CC1)[C@H]2O |  | -7.17% [at 30.3 µM] (inactive)
31 | Cc1ccccc1C(=O)N1CC/C(=N\OS(=O)(=O)O)c2ccc(Cl)cc21 |  | 8% [at 30.3 µM] (inactive)
32 | CCN(CCO)c1cccc(C)c1 |  | 1.19% (inactive)
33 | CC(=O)[C@H]1CC[C@H]2[C@@H]3CCC4=CC(=O)CC[C@]4(C)[C@H]3CC[C@]12C | inactive | 
34 | Cc1ccc(S(=O)(=O)NC(=O)NC2CCCCCCC2)cc1 |  | 1.3% [at 30.3 µM] (inactive)
35 | CCOC(=O)c1ccc(OCCN2C[C@H](O)[C@@H](O)[C@H](O)[C@H]2CO)cc1 |  | -0.363% [at 30.3 µM] (inactive)
36 | O=[N+]([O-])c1ccc(CCO)cc1 |  | -1.86% (inactive)
37 | Cc1[nH]cnc1-c1ccc(Cl)cc1 |  | -1.19% [at 30.3 µM] (inactive)
38 | CC(=O)OCCC1CCCCC1 |  | 3.5% (inactive)
39 | C1CN(CCOCCN2CCOCC2)CCO1 |  | 0.207% (inactive)
40 | CC1OC1C1CCC2(C)OC2C1 (stereo not given) |  | -6.86% (inactive)
